Where “and” joins values, the source holds several entries; their conditions need not be identical. Equal values may be shown once. Records with an inconclusive call do not appear. Entries that show only a call come without a potency. Some compounds were tested as several samples or in several runs, with calls that do not always agree. Calls of active or inactive are those of the source. Unless noted, the call rests on the fitted dose curve; in most records, active means well fitted curve in the direction sought with a large enough effect in the repeat runs; inconclusive means weak or mixed curves; inactive means no such curve, though single readings can be large; an effect the other way counts as inactive or inconclusive.
Assays:
[1] = qHTS assay to identify small molecule agonists of the estrogen receptor alpha (ER-alpha) signaling pathway in the presence of an antagonist - cell viability counter screen (AID 1259386);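 further: cells exposed to compounds for 22 h at 37 °C before the viability read; nearly all actives have a fitted effect of over 30% in size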; further: potency means the concentration at half of the fitted maximal effect
Method in brief: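 Steps: 5-day stripped-FBS culture; seed and incubate 24hr; add ICI-182,780 (10.0nM final); pin 15-point compound titration; incubate 22hr at 37C; add CellTiter-Fluor at 21hr; read fluorescence.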

[2] = target: Progesterone receptor (Homo sapiens) (UniProt P06401); test: qHTS assay to identify small molecule agonists of the progesterone receptor (PR) signaling pathway (AID 1346784; calls by dose curve; further: nearly all actives have a fitted effect of over 30% in size; further: potency means the concentration at half of the fitted maximal effect)
Progesterone receptor (Homo sapiens), sequence (P06401 whole entry, looked up): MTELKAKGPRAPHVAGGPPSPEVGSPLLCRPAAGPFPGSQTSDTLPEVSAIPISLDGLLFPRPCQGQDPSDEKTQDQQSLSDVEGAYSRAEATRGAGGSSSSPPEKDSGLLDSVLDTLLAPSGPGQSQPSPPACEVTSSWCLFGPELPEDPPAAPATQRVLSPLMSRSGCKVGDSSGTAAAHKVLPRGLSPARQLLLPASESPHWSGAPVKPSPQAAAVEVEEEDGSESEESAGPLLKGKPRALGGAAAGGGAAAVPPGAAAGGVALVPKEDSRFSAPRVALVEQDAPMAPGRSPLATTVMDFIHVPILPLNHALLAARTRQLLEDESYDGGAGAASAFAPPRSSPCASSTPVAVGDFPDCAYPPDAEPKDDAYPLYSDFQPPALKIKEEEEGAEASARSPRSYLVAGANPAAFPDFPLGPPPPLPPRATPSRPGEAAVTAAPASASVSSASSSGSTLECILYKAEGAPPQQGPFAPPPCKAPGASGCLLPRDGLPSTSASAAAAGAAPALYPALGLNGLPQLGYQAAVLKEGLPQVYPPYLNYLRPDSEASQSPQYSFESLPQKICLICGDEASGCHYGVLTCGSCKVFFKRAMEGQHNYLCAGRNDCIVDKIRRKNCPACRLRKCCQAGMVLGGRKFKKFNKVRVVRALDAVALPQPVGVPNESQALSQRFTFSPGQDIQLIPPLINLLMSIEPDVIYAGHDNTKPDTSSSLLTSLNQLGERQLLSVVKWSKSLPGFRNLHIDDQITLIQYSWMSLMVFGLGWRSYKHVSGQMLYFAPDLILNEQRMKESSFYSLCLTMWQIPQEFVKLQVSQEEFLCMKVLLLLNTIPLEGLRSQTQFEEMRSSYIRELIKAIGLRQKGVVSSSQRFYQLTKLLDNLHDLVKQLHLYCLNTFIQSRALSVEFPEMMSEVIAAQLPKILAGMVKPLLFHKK
Method in brief: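 PR-UAS-bla HEK 293T cells (beta-lactamase reporter under UAS) in 2% charcoal-stripped FBS, dosed with 23 nL compound after 6 hr, incubated 16hr at 37C. LiveBLAzer B/G FRET substrate added, fluorescence read after 2 hours.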

[3] = target: Progesterone receptor (Homo sapiens) (UniProt P06401); test: qHTS assay to identify small molecule antagonists of the progesterone receptor (PR) signaling pathway (AID 1346795; active means well fitted inhibition curve with a large enough effect in the signal ratio in the repeat runs, not every such curve was filed as active; the % refers to the signal ratio)
Method in brief: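 PR-UAS-bla HEK293T cells with beta-lactamase reporter under UAS control, in 2% charcoal-stripped FBS, treated with compounds plus 1 nM promegestone (R5020, final) for 16 hr at 37C. Read-out: FRET beta-lactamase substrate fluorescence after 2 hr at room temperature.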

[4] = qHTS assay to identify small molecule antagonists of the progesterone receptor (PR) signaling pathway - cell viability counter screen (AID 1346798); further: nearly all actives have a fitted effect of over 50% in size; further: potency means the concentration at half of the fitted maximal effect
Method in brief: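 PR-UAS-bla HEK293T cells, 3,000/well in 2% charcoal-stripped FBS medium, dosed with compounds plus R5020 agonist and incubated 16 h at 37C. Viability then measured in the same wells by CellTiter-Glo luminescence after 30 min at RT.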

[5] = qHTS assay to identify small molecule agonists of the progesterone receptor (PR) signaling pathway - cell viability counter screen (AID 1346799; calls by dose curve; further: nearly all actives have a fitted effect of over 45% in size; further: potency means the concentration at half of the fitted maximal effect)
Method in brief: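 Counter screen in the PR-UAS-bla HEK293T wells (2% charcoal-stripped FBS, 16 h compound exposure at 37 C) after the bla read. CellTiter-Glo added, 30 min at room temperature, luminescence read as cell viability.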

[6] = qHTS assay to identify small molecule antagonists of the TGF-beta/Smad signaling pathway - cell viability counter screen (AID 1346824); further: nearly all actives have a fitted effect of over 50% in size; further: potency means the concentration at half of the fitted maximal effect
Method in brief: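 Cytotoxicity counter-screen run in the same wells as the beta-lactamase Smad reporter read: CellTiter-Glo luminescence after 30 min at room temperature. HEK 293T SBE-bla cells had 5 hr compound exposure at 37 C with TGF-beta1 (0.25 ng/mL stock).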

[7] = qHTS assay to identify small molecule agonists of the TGF-beta/Smad signaling pathway - cell viability counter screen (AID 1346829); further: nearly all actives have a fitted effect of over 45% in size; further: potency means the concentration at half of the fitted maximal effect
Method in brief: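 In parallel with the Smad reporter read, viability of HEK 293T cells stably carrying SBE-bla is quantified by ATP luminescence following 5 hr compound treatment.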

[8] = qHTS assay to identify small molecule agonists of the TGF-beta/Smad signaling pathway (AID 1346859; active means well fitted activation curve with a large enough effect in the signal ratio in the repeat runs, not every such curve was filed as active; the % refers to the signal ratio; further: series mostly up to about 77 µM)
Method in brief: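 SBE-bla HEK293T cells plated overnight, then compound exposure for 5 h at 37 C. Beta-lactamase reporter read with LiveBLAzer B/G FRET substrate after 2 h at room temperature, fluorescence at 405 nm excitation, 460/530 nm emission.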

[9] = target: Thyrotropin-releasing hormone receptor (Homo sapiens) (UniProt P34981); test: qHTS assay to identify small molecule antagonists of the thyrotropin-releasing hormone receptor (TRHR) signaling pathway (AID 1346877; active means well fitted inhibition curve with a large enough effect in the repeat runs, not every such curve was filed as active; further: series mostly up to about 51 µM)
Thyrotropin-releasing hormone receptor (Homo sapiens), sequence (P34981 whole entry, looked up): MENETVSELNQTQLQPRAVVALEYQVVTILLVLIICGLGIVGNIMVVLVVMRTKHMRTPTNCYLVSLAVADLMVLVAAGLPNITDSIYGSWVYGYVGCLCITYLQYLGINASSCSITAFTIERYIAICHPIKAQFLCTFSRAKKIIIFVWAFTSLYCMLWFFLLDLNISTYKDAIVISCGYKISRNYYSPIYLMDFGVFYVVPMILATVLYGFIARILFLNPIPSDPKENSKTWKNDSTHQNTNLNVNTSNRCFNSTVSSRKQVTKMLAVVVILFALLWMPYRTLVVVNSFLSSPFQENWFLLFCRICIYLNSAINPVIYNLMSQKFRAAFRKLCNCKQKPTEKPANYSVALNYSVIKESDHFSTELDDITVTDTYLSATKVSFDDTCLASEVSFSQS
Method in brief: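 Human TRHR in HEK293 cells; inhibition of the intracellular calcium rise triggered by 1 nM TRH was followed by fluorescence over 3 min. Compounds were run at 15 concentrations, three replicates each.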

[10] = Caspase-3/7 induction in HepG2 cells by small molecules, qHTS assay (AID 1346978); further: nearly all actives have a fitted effect of over 15% in size; further: potency means the concentration at half of the fitted maximal effect
Method in brief: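 Caspase-3/7 induction was measured by Caspase-Glo 3/7 luminescence (30 min, room temperature) after a 17 hr compound exposure of wild-type HepG2 cells seeded at 2,000 per well and pre-incubated 5 hr.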

[11] = Caspase-3/7 induction in CHO-K1 cells by small molecules, qHTS cell viability counter screen (AID 1346979); further: nearly all actives have a fitted effect of over 35% in size; further: potency means the concentration at half of the fitted maximal effect
Method in brief: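 Wild-type CHO-K1 cells (1,500/well) treated with compound after 5 h plating; after 16 h at 37C, viability read as CellTiter-Fluor fluorescence following 1 h reagent incubation, in the same wells as the caspase read.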

[12] = Caspase-3/7 induction in CHO-K1 cells by small molecules, qHTS assay (AID 1346980); further: nearly all actives have a fitted effect of over 15% in size
Method in brief: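 Luminescent Caspase-Glo 3/7 read (30min, room temperature) quantified apoptosis induction. Cells were wild-type CHO-K1, treated with compound for 17hr at 37 C and 5% CO2.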

[13] = Caspase-3/7 induction in HepG2 cells by small molecules, qHTS cell viability counter screen (AID 1346981); further: nearly all actives have a fitted effect of over 30% in size; further: potency means the concentration at half of the fitted maximal effect
Method in brief: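 The parent HepG2 line is plated at 2,000 cells per well and rested 5 hr before compound pinning from DMSO stocks. Following a 16-hr treatment at 37 C, a fluorogenic live-cell substrate (CellTiter-Fluor) reports viability after 1 hr.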

[14] = target: Nuclear receptor subfamily 1 group I member 2 (Homo sapiens) (UniProt O75469); test: Human pregnane X receptor (PXR) small molecule agonists, qHTS assay (AID 1346982); further: nearly all actives have a fitted effect of over 35% in size; further: potency means the concentration at half of the fitted maximal effect
Nuclear receptor subfamily 1 group I member 2 (Homo sapiens), sequence (O75469 whole entry, looked up): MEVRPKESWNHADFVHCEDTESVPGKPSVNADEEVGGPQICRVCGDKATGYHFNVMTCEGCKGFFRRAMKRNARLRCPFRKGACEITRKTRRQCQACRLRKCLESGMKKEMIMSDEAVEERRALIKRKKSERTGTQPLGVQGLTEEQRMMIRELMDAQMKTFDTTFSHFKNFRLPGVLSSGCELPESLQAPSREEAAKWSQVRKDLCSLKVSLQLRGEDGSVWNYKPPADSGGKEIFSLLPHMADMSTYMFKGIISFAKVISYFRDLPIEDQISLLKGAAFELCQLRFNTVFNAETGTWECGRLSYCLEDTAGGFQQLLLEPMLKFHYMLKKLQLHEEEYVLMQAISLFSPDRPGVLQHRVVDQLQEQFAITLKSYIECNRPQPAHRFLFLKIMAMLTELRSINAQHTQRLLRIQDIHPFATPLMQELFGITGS
Method in brief: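 After plating in 5% charcoal-stripped FBS and a 5 hr rest, PXR-Luc HepG2 cells received compounds in DMSO. Following 24 hr at 37 C, ONE-Glo was added and light output read.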

[15] = target: Nuclear receptor subfamily 1 group I member 2 (Rattus norvegicus) (UniProt Q9R1A7); test: Rat pregnane X receptor (rPXR) activation by small molecules, qHTS assay (AID 1346983); conditions: rPXR luciferase reporter cells, One-Glo luminescence, 24 h; max activation: stronger effect = higher value; further: nearly all actives have a fitted effect of over 20% in size; further: potency means the concentration at half of the fitted maximal effect
Nuclear receptor subfamily 1 group I member 2 (Rattus norvegicus), sequence (Q9R1A7 whole entry, looked up): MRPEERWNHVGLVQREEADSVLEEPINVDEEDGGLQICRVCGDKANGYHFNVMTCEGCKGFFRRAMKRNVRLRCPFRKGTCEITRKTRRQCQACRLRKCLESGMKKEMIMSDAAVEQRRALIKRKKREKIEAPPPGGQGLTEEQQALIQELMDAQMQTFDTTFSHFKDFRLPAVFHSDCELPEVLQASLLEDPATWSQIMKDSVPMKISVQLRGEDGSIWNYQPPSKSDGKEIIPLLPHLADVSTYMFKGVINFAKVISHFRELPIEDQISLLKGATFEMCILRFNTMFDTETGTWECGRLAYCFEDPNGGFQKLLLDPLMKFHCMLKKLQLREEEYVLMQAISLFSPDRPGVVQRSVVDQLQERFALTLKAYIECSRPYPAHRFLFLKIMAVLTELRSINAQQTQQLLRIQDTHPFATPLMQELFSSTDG
Method in brief: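 Luminescent readout (One-Glo luciferase, 30 min room temperature) followed 24 hr compound treatment at 37 C of rPXR cells plated 2,000 per well and preincubated 5hr; qHTS format with compounds delivered in DMSO.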

[16] = target: Nuclear receptor subfamily 1 group I member 2 (Homo sapiens) (UniProt O75469); test: CYP3A4 induction through human pregnane X receptor (PXR) by small molecules, qHTS assay (AID 1346984); further: nearly all actives have a fitted effect of over 40% in size; further: potency means the concentration at half of the fitted maximal effect
Method in brief: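 Human PXR activation is tracked via CYP3A4 promoter-luciferase in DPX-2 (HepG2) cells. Compounds treat cells for 24hr at 37C, and luminescence is read after One-Glo.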

[17] = target: Nuclear receptor subfamily 1 group I member 2 (Homo sapiens) (UniProt O75469); test: Human pregnane X receptor (PXR) activation by small molecules, qHTS assay (AID 1346985); further: nearly all actives have a fitted effect of over 40% in size
Method in brief: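 DPX-2 cells (HepG2 co-transfected with a PXR response element and a CYP3A4-promoter luciferase construct) were seeded at 2,000 per well, rested 5 hr at 37C, then exposed to DMSO-dissolved compounds for 24 hr. Activation was read as luciferase luminescence.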

[18] = Human pregnane X receptor (PXR) small molecule agonists, qHTS cell viability counter screen (AID 1346977); further: nearly all actives have a fitted effect of over 50% in size; further: potency means the concentration at half of the fitted maximal effect
Method in brief: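 PXR-Luc HepG2 cells (2,000/well, 5% charcoal-stripped FBS) preincubated 5 hr, then exposed to compounds 24 hr at 37 C. Viability read in the same wells by CellTiter-Fluor fluorescence, reagent added at 23 hr, 1 hr incubation.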

[19] = target: Thyrotropin receptor (Homo sapiens) (UniProt P16473); test: qHTS assay to identify small molecule antagonists of the thyroid stimulating hormone receptor (TSHR) signaling pathway (AID 1259385; calls by dose curve; further: nearly all actives have a fitted effect of over 20% in size)
Thyrotropin receptor (Homo sapiens), sequence (P16473 whole entry, looked up): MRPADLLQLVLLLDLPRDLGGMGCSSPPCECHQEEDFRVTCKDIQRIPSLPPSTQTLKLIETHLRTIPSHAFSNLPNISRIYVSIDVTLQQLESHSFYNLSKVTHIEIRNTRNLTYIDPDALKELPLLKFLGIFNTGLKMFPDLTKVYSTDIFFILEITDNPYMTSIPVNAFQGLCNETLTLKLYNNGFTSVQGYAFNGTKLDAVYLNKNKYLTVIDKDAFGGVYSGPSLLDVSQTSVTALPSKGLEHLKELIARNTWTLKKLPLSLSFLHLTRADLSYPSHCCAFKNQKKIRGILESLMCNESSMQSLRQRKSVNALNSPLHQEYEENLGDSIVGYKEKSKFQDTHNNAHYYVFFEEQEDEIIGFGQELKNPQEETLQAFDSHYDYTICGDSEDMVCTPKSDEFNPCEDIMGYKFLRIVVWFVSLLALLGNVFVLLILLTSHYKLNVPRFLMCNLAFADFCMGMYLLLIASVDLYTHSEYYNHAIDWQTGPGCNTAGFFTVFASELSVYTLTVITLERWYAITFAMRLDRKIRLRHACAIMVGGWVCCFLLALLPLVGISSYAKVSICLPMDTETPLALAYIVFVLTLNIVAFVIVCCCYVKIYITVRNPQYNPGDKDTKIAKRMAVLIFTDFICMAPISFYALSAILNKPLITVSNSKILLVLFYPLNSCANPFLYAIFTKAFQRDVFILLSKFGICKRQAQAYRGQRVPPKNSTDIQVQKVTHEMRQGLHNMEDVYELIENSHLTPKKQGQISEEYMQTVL
Method in brief: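 Antagonist mode: compound-treated TSHR-expressing HEK293 cells were stimulated with 1.5 ng/mL TSH (final) in presence of Ro20-1724 for 30 min at RT. HTRF cAMP detection after 1 h; each compound tested at 15 concentrations, triplicate.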

| SMILES | Potency [1] | Potency [2] | Potency [3] | Potency [4] | Potency [5] | Potency [6] | Potency [7] | outcome [8] | Potency [9] | Potency [10] | Potency [11] | Potency [12] | Potency [13] | Potency [14] | max activation [15] | Potency [16] | outcome [17] | Potency [18] | Potency [15] | Potency [19] |
| --- | --- | --- | --- | --- | --- | --- | --- | --- | --- | --- | --- | --- | --- | --- | --- | --- | --- | --- | --- | --- |
| CCCCCCCCCCCCCCCC[N+](C)(C)Cc1ccccc1 | inactive | inactive | inactive | 24.8 µM (active) | 10 µM (active) and 12.4 µM (active) and 6.68 µM (active) | 56.7 µM (active) and 49.8 µM (active) | 45 µM (active) and 39.6 µM (active) and 19 µM (active) | inactive | inactive | 70.8 µM (active) and inactive | 50.1 µM (active) and 39.3 µM (active) and 29.8 µM (active) | inactive | 62.2 µM (active) | inactive | -17.4% (inactive) | inactive | inactive | – | – | – |
| CC1(C)O[C@@H]2C[C@H]3[C@@H]4CCC5=CC(=O)C=C[C@]5(C)[C@@]4(F)[C@@H](O)C[C@]3(C)[C@]2(C(=O)CO)O1 | inactive | 3.5 nM (active) and 3.9 nM (active) and 3.8 nM (active) | – | inactive | inactive | inactive | inactive | inactive | – | inactive | inactive | inactive | inactive | – | – | – | – | inactive | 12.6 µM (active) | – |
| COc1ccc(CN(CCN(C)C)c2ccccn2)cc1 | inactive | inactive | inactive | inactive | 42.8 µM (active) and 28.2 µM (active) and inactive | inactive | inactive | inactive | inactive | inactive | inactive | inactive | inactive | inactive | – | – | – | inactive | – | – |
| CCc1nc(N)nc(N)c1-c1ccc(Cl)cc1 | inactive | inactive | – | inactive | inactive | inactive | inactive and 16.9 µM (active) | inactive | – | inactive | inactive | inactive | inactive | 62.1 µM (active) | – | – | – | 49.3 µM (active) | – | – |
| Nc1ccc(O)c([N+](=O)[O-])c1 | 43.3 µM (active) | – | – | – | – | inactive | inactive | inactive | inactive | inactive | 47.1 µM (active) | inactive | 61.1 µM (active) | 19.3 µM (active) | – | – | – | – | – | – |
| Nc1c(N=Nc2ccc(-c3ccc(N=Nc4cc(S(=O)(=O)O)c5ccccc5c4N)cc3)cc2)cc(S(=O)(=O)O)c2ccccc12 | 17.2 µM (active) | inactive | inactive | inactive | inactive | inactive | inactive | inactive | – | inactive | 12.2 µM (active) | inactive | 17.2 µM (active) | inactive | -6.72% (inactive) | 22.4 µM (active) | inactive | 8.63 µM (active) | – | – |
| Oc1ccccc1 | inactive | – | – | inactive | inactive | inactive | inactive | inactive | – | inactive | inactive | inactive | inactive | – | – | – | – | inactive | – | inactive |

Source: PubChem BioAssay (Tox21)
